Results filed as inconclusive are left out. Some structures have more than one record in an assay (separate samples or runs), and their calls can disagree. The source made the active and inactive calls. The calls were made as follows, unless noted: active = hit-call score of the fitted dose curve at least 0.9, where 1 is the maximum; inactive = score below 0.9.
Columns and labels:
[1] = CCTE_Shafer_MEA_dev_burst_rate: CCTE's Neural Network Formation Assay for Burst Rate, Shafer Lab (AID 2284042)
Summary of the method: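 Rat primary cortical cultures on PEI/laminin MEA; compound from plating, re-dosed at DIV 5, 9 media change. Single-electrode bursts/recording length, well mean of active electrodes; AUC over DIV 5–12 recordings; loss-of-signal vs DMSO.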

[2] = CCTE_Shafer_MEA_dev_per_burst_interspike_interval: CCTE's Neural Network Formation Assay for Burst Interspike Interval, Shafer Lab (AID 2284044);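 also: mean spike spacing inside bursts as AUC over recordings on days 5 7 9 12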
Summary of the method: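 Spontaneous activity of maturing rat cortical networks is recorded on DIV 5, 7, 9 and 12 under chronic compound exposure beginning at plating. Endpoint: burst interspike interval well-mean, collapsed into trapezoidal AUC and fitted in the negative direction relative to DMSO.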

[3] = CCTE_Shafer_MEA_dev_burst_duration_mean: CCTE's Neural Network Formation Assay for Mean Burst Duration, Shafer Lab (AID 2284045)
Summary of the method: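 Primary rat cortical neurons on 48-well 16-electrode MEA plates, exposed from day 0 with renewal at DIV 5 and 9; spontaneous activity recorded on days 5, 7, 9, 12. Well-mean burst duration across bursting electrodes, collapsed as trapezoidal AUC; DMSO baseline.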

[4] = CCTE_Shafer_MEA_dev_interburst_interval_mean: CCTE's Neural Network Formation Assay for Mean Interburst Interval, Shafer Lab (AID 2284046);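 also: well-mean interburst interval of bursting electrodes as AUC over four recording days; curve fitted for decrease in interburst interval relative to DMSO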
Summary of the method: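 Rat cortical neurons, 1.5 x 10^5 cells/well, 48-well MEA; compound from day 0 through DIV 12, media and treatment renewed DIV 5/9. Recordings DIV 5, 7, 9, 12; well-mean interburst interval → trapezoidal AUC, loss direction vs DMSO.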

[5] = CCTE_Shafer_MEA_dev_inter_network_spike_interval_mean: CCTE's Neural Network Formation Assay for Mean Inter-network Spike Interval, Shafer Lab (AID 2284047);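 as to AC50: potency for a decrease in mean inter-network spike interval below DMSO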
Summary of the method: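 Primary rat cortical neurons on PEI-coated 48-well MEAs (16 electrodes/well) were exposed from plating day 0 to DIV 12, with dosing renewed at DIV 5 and 9. Recordings at DIV 5, 7, 9, 12 were collapsed by trapezoidal AUC, loss-of-signal fit vs DMSO.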

[6] = CCTE_Shafer_MEA_dev_network_spike_number: CCTE's Neural Network Formation Assay for Number of Network Spikes, Shafer Lab (AID 2284048)
Summary of the method: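 Primary rat cortical neurons on PEI/laminin 48-well MEA plates, dosed from plating day 0 for 12 days, renewed at DIV 5 and 9. Network spike counts recorded DIV 5, 7, 9, 12, collapsed as trapezoidal AUC; DMSO baseline.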

[7] = CCTE_Shafer_MEA_dev_network_spike_peak: CCTE's Neural Network Formation Assay for Mean Number of Electrodes in Network Spike, Shafer Lab (AID 2284049);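 as to AC50: fitted for loss of signal meaning fewer electrodes in network spikes than DMSO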
Summary of the method: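 Network-spike peak electrode count from recordings on days 5, 7, 9 and 12 was combined as trapezoidal area under the curve. Rat cortical cultures were treated continuously from plating, with compound renewed at each feed (DIV 5, 9); fits versus DMSO.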

[8] = CCTE_Shafer_MEA_dev_spike_duration_mean: CCTE's Neural Network Formation Assay for Mean Spike Duration, Shafer Lab (AID 2284051);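 also: mean network spike duration pooled as area under curve over DIV 5 to 12 recordings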;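 as to AC50: potency for a decrease in mean network spike duration versus DMSO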
Summary of the method: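 Rat cortical primary cultures, 48-well MEA (16 electrodes/well); compound from plating, renewed DIV 5, 9. Network spike duration (AxIS adaptive detector) recorded DIV 5/7/9/12, combined as trapezoidal AUC; loss direction vs DMSO.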

[9] = CCTE_Shafer_MEA_dev_bursting_electrodes_number: CCTE's Neural Network Formation Assay for Number of Bursting Electrodes, Shafer Lab (AID 2284043; active = hit-call score of the fitted dose curve at least 0.9, where 1 is the maximum;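 as to AC50: potency is for loss of bursting electrodes relative to DMSO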)
Summary of the method: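 Primary rat cortical neurons plated on 16-electrode MEA wells, exposed from day 0 with compound renewed at DIV 5 and 9. Electrodes bursting ≥1 burst per 2 min counted on days 5, 7, 9 and 12; trapezoidal AUC across days, fitted for loss versus DMSO.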

Measured: AC50

O=S(=O)(OCCOC(F)(F)F)C(F)(F)F
not listed: [9]
inactive: all other assays above

OCC(F)(F)C(F)(F)C(F)(F)F
inactive: all assays above

OC[C@@H](O)[C@@H](O)[C@H](O)[C@@H](O)CO
inactive: all assays above

O=C(O)C=C(C(F)(F)F)C(F)(F)F
active: [5] 15 µM
inactive: all other assays above

CC(CCl)OP(=O)(OC(C)CCl)OC(C)CCl (configuration not stated)
inactive: [1] | [9] | [2] | [3] | [4] | [5] | [6] | [7] | [8]
active: [7] 50 µM | [8] 50 µM

OCC(F)(F)C(F)(F)C(F)(F)C(F)(F)C(F)(F)C(F)F
inactive: all assays above

Cc1ccc(S(=O)(=O)OCC(F)(F)C(F)(F)C(F)(F)C(F)(F)C(F)(F)C(F)F)cc1
not listed: [9]
inactive: all other assays above

FC(F)(F)C(F)(F)C(F)(F)C(F)(F)C(F)(F)C(F)(F)CC1CO1 (configuration not stated)
not listed: [9]
inactive: all other assays above

O=C(O)C(F)(F)C(F)(F)C(F)(F)F
inactive: all assays above

N=C(N)C(F)(F)C(F)(F)C(F)(F)C(F)(F)C(F)(F)C(F)(F)C(F)(F)F
active: [7] 26.8 µM
inactive: all other assays above

FC(F)(F)C(F)(F)C(F)(F)C(F)(F)C(F)(F)CCI
active: [9] 0.822 µM | [7] 22.3 µM | [8] 15 µM
inactive: all other assays above

O=S(=O)(OCC(F)F)C(F)(F)F
inactive: all assays above
